Source: PubChem BioAssay AID602346 (Broad Institute, 2012)
Hit rate of the full screen: of about 340,000 compounds, about 1,200 (0.35%) were called active. Only a selection was taken, and actives are over-represented in it overall. A number with no mark means an inactive call. Rule as the data show it: active = inhibition above about 50% (passing the limit was not always enough); inconclusive = no clear call, values can overlap the other calls; inactive = below about 31%.

experiment: HIV Vif self-association inhibitors, primary screen, imaging, HEK293T, single point (AID 602346); settings: HEK293T cells, Vif self-association by quenched fluorescence, 24 h, at 7.49 µM, active compounds read high

Going from `CCOC1=C2[C@H]([C@H]3C(=O)N(c4ccccc4)C(=O)[C@H]3C1)[C@@H](c1ccccc1)N(S(=O)(=O)c1ccc(C)cc1)[C@H]2c1ccccc1` to `CN(C(=O)CN1CCN(c2cc(-c3ccc(OCc4ccccc4)cc3)ncn2)CC1)c1ccccc1`, the inhibition falls from 6.5% to -17.3%.

Compared with `Cc1cc2nc(-c3ccc(Cl)cc3)c(Cc3cccc(F)c3)n2c(C)c1Br`, `CC(=O)Nc1cc(-c2ccccc2N(C)C)cn2c(-c3ccc(F)c(Cl)c3)cnc12` is lower in inhibition: 16.2% for the first, -4.22% for the second.

Going from `C[C@H]1CN([C@@H](C)CO)C(=O)c2cc(C3=CCCCC3)cnc2O[C@@H]1CN(C)C(=O)Cc1ccccc1` to `Cc1cccc(CNC(=O)c2sc(=O)n(Cc3ccccc3C)c2C)c1`, the inhibition rises from -21% to -3.32%.

First: COc1ccc(NC(=O)c2cn(-c3ccccc3)nc2SC)cc1
Second: Cn1c(NC(=O)c2ccccc2)nc2ccccc21
The inhibition of the first is lower: -9.63% for the first, -0.44% for the second.

Compared with `O=C(O)c1ccccc1-c1ccccc1C(=O)Nc1nccs1`, `O=C1C=C(NS(=O)(=O)c2ccccc2)C(=O)c2ccccc21` is lower in inhibition: 13.1% for the first, 5.11% for the second.

First: CC1(C(=O)Nc2cccc3c2CCCC3)CCN1C(=O)CCc1ccc(Cl)cc1Cl (stereo unspecified)
Second: CCc1nc2c(OCc3ccc(Cl)cc3Cl)cccn2c1N(C)C(=O)C(C)C
The inhibition of the first is higher: -0.855% for the first, -10.6% for the second.

Going from `CCc1cc(-c2nnn(CCC3COCCO3)c2CC)ccc1-c1cn(Cc2ccc3ccccc3c2)nn1` (stereo unspecified) to `CCOCCC(=O)Nc1ccc2c(c1)c(=O)n(C)n2-c1ccc2ccccc2c1`, the inhibition rises from -19.8% to 34.9%.

First: CCc1nc2ccc(C(=O)Nc3cc(-c4ccccc4)ccc3OC)cn2c1N(CC)CC(=O)N(C)C
Second: CCOC(=O)c1cc(-c2sc(NC(=O)c3ccccc3)nc2C)n(Cc2ccccc2)n1
The inhibition of the first is lower: -11.6% for the first, -2.32% for the second.

First: N#CC(=C1CCCC1)c1nc(-c2ccc(Cl)cc2)cs1
Second: Cn1c(/C(C#N)=C2/CCCCCN2)nc2ccccc21
The inhibition of the first is lower: 3% for the first, 5.07% for the second.

Compared with `O=C(NCCOc1ccccc1)N1[C@H]2CC[C@@H]1C=C(c1ccc(F)cc1OCc1ccccc1)C2`, `NC(c1csc(NC(=O)Nc2ccccc2Oc2ccccc2)n1)c1ccccc1Cl` (stereo unspecified) is lower in inhibition: -2.23% for the first, -9.54% for the second.

Going from `Cc1ccc2[nH]c(=O)c(-c3nc4c(C)cccn4c3NCc3ccco3)cc2c1` to `Cc1ccc(CNC(=O)c2ccc3c(c2)S(=O)(=O)c2ccccc2C3=O)cc1`, the inhibition rises from -12.9% to 5.37%.

Going from `CCc1nc2c(OCc3ccc(C(F)(F)F)cc3)cccn2c1N(C)C(=O)CC(C)C` to `CCc1nc2c(OCCC3CCCCC3)cccn2c1N(C)C(=O)c1ccco1`, the inhibition rises from -5.03% to 3.23%.

Compared with `COc1ccc(NC(=O)C2Cc3c(-c4ccc5c(c4)OCO5)ccnc3O2)cn1` (stereo unspecified), `CC(=O)Nc1cccc(-c2ccnc3c2CC(C)(C(=O)NCc2ccccc2)O3)c1` (stereo unspecified) is lower in inhibition: -5.58% for the first, -11.2% for the second.

First: COc1cccc(CNc2nc(NCc3ccccc3OC)nc3ccsc23)c1
Second: CC(=O)Nc1ccc(CNc2nc(NCCN(C)C)nc3cc(-c4ccccc4)sc23)cc1
The inhibition of the first is higher: -2.52% for the first, -16% for the second.

Compared with `CCCOc1ccccc1C1CC(=O)Nc2cc3c(cc21)OCO3` (stereo unspecified), `O=C1OCC2=C1C(c1ccc(Cl)cc1)c1cc3c(cc1O2)OCO3` (stereo unspecified) is lower in inhibition: -2.32% for the first, -11.3% for the second.

First: COc1ccc(CN(C)C(=O)Cc2ccsc2)c(OC)c1OC
Second: COc1ccc(OC)c(NC(=O)COC(=O)Cc2ccsc2)c1
The inhibition of the first is lower: -9.61% for the first, 9.67% for the second.

Going from `O=C(COc1ccccc1Cl)Nc1ccc(C(=O)c2ccc(C(=O)O)cc2)cc1` to `O=C(COc1ccccc1Cl)Nc1ccccc1C(=O)NC1CC1`, the inhibition falls from 21.3% to -13.2%.

Compared with `COc1cncc(-c2cnc3sc(NCCc4ccccn4)nn23)c1`, `C=CCn1nc(C(=O)OCC)cc1-c1sc(NC(=O)c2ccccc2)nc1C` is higher in inhibition: -4.71% for the first, -3.36% for the second.

Going from `OC(c1cc(Cl)cc(Cl)c1)c1ncc(-c2ccccc2C(F)(F)F)[nH]1` (stereo unspecified) to `CC1(Cc2cccc(C#N)c2)C(=O)Nc2ccc(-c3cccc(C(F)(F)F)c3)cc21` (stereo unspecified), the inhibition falls from 7.62% to -26.8%.

Going from `O=C(c1ccc(CS(=O)Cc2ccccc2Cl)o1)N1CCN(c2ccccc2)CC1` (stereo unspecified) to `O=C(c1ccc(N2CCCC2=O)cc1)N1CCN(c2ccc(C(F)(F)F)cc2[N+](=O)[O-])CC1`, the inhibition falls from 2.07% to -4.95%.

Going from `O=C(CCc1ccc(O)cc1)NN=Cc1cc(Br)ccc1O` to `Cc1cc(=O)[nH]c(SCC(=O)Nc2ccc(Br)cc2)n1`, the inhibition rises from -6.15% to -3.77%.

First: CC1(C)CC(=O)C=C(NCCCNC2CCCCC2)C1
Second: COC(=O)NNC1=CC(=O)CC(C)(C)C1
The inhibition of the first is lower: -5.64% for the first, 7.17% for the second.

First: CC(C)C[C@H]1CNC(=S)N1C[C@H]1CCCN1C[C@H](Cc1ccc(O)cc1)N1C[C@H](Cc2ccc(O)cc2)N(CC2CCCCC2)C1=S
Second: CCOc1ccc(CCN2C(=S)N([C@@H](CC(C)C)CN3CCC[C@@H]3CN3C(=S)NC[C@@H]3Cc3ccc(O)cc3)C[C@@H]2CC(C)C)cc1
The inhibition of the first is lower: 5.91% for the first, 12.9% for the second.

Going from `Cc1ccc(S(=O)(=O)N2C[C@H]3n4c(=O)ccc(=O)n4C[C@H](OC(=O)NC4CCCC4)[C@@]3(O)C2)cc1` to `O=C(CSCc1ccc(Br)cc1)Nc1ccc(S(=O)(=O)N2CCCCCC2)cc1`, the inhibition rises from -13.2% to -7.79%.

First: CC1CCN(c2ccc3c(c2)S(=O)(=O)c2cc(C(=O)O)ccc2C3=O)CC1
Second: O=C(NCc1cccc(Cl)c1)C1CCN(c2nnc(N3CCCC3=O)s2)CC1
The inhibition of the first is lower: -0.214% for the first, 3.92% for the second.

Going from `CN(C)CCNC(=O)c1cccc(-c2cnc3c(NC=O)cc(-c4cccc(C(F)(F)F)c4)cn23)c1` to `O=C(CCCN1C(=O)C(c2ccccc2)Oc2cccnc21)Nc1ccccc1Br` (stereo unspecified), the inhibition rises from 5.61% to 6.43%.

Going from `C=C1C(=O)[C@]23C[C@H]1CCC2[C@@]1(C)C(C[C@@H]3O)[C@](C)(C(=O)O)CC[C@@H]1O` (stereo partly specified) to `O=C(NCc1cccc(Cl)c1)C1CCC(=O)N(C2CC2)C1` (stereo unspecified), the inhibition falls from 12.6% to -0.951%.

Compared with `COc1cccc(OCCOc2cccc(/C=N/n3cnnc3)c2)c1`, `COc1ccc(/C(C)=N/NC(=O)c2ccc3nc[nH]c3c2)cc1` is lower in inhibition: 11.7% for the first, 1.81% for the second.

First: Cc1ccccc1OS(=O)(=O)c1cccc([N+](=O)[O-])c1
Second: C/C(=N\NC(=O)c1ccc2ccccc2c1)c1cccnc1
The inhibition of the first is higher: -0.237% for the first, -7.71% for the second.

Going from `COc1ccccc1N1CCN(Cc2cc(OC)c3c(c2)OCO3)CC1` to `COc1ccc(CN2CCN(Cc3ccc(OC)c(OC)c3OC)CC2)cc1`, the inhibition rises from -1.02% to -0.337%.

First: COCOCCn1cc(CN2CCS(=O)(=O)N(Cc3ccc(-c4ccccc4)cc3)C(CC(C)C)C2=O)nn1 (stereo unspecified)
Second: N#Cc1c(N)n(CCOC(=O)c2ccc(Cl)cc2)c2nc3ccccc3nc12
The inhibition of the first is higher: 15.8% for the first, -17.3% for the second.

Going from `CC1(C(=O)NCC2CCOCC2)Cc2c(-c3cccc(C(N)=O)c3)ccnc2O1` (stereo unspecified) to `NC1=CC(=O)C(=O)c2cccnc21`, the inhibition falls from -1.25% to -1.29%.

Going from `Cc1cc(Cl)ccc1-c1nc(NCCN(C)C)nc2ccsc12` to `COc1ccc(-c2ccc(C(=O)NC(C)C)c3occc23)c(C)c1`, the inhibition falls from -1.21% to -26.1%.

First: Cc1cc2cc3n(c2nn1)N=C(Cl)CC3
Second: Cc1nc2c(OCC(=O)C(C)(C)C)cccn2c1N(C)Cc1cccs1
The inhibition of the first is higher: 29.1% for the first, -0.585% for the second.

Going from `CN(Cc1ccc(C(F)(F)F)cc1)C(=O)[C@H]1O[C@@H](n2cnc3c(N)ncnc32)[C@H](O)[C@@H]1O` to `Cc1nccn1-c1ccc(NC(=O)[C@H]2O[C@@H](n3cnc4c(N)ncnc43)[C@H](O)[C@@H]2O)cc1`, the inhibition rises from -5.61% to 14.6%.

With `COc1ccc(-c2nn(-c3ccccc3)cc2C(=O)Nc2nccs2)cc1OC` the inhibition was 52.9% (active).
With `N#C/C(=C1\CCCN1)c1nc(-c2ccccc2)cs1` the inhibition was 61.4% (active).
For `CCCN(CCC)c1nc2c(C)cccn2c(=O)c1/C=C1/SC(=S)N(Cc2ccco2)C1=O`, the inhibition was 146% (active).
For `COc1ccccc1C1C2=C(COC2=O)Nc2cc3c(cc21)OCO3` (stereo unspecified), the inhibition was 89.1% (active).
In the case of `COc1ccccc1C(C)NC(=O)Cc1ccsc1` (stereo unspecified), the inhibition was 98.8% (active).
With `CC(=O)Nc1ccc(NC(=O)COc2ccccc2C(=O)Nc2cccc(Cl)c2Cl)cc1` the inhibition was 146% (active).
For `O=C(NC1=CC(=O)c2ccccc2C1=O)c1ccccc1`, the inhibition was 120% (active).
For `CC1(C)CC(=O)C=C(NC2CC(C)(C)NC(C)(C)C2)C1`, the inhibition was 65.2% (active).
With `Cc1ccc(CNC(=O)c2cccc3c2C(=O)c2ccc(N4CCC(C)CC4)cc2S3(=O)=O)cc1` the inhibition was 111% (active).
With `Cc1ccccc1OCCOc1ccc([N+](=O)[O-])cc1/C=N/n1cnnc1` the inhibition was 69.4% (active).
In the case of `COc1ccccc1N1CCN(Cc2ccc(OC)c3ccccc23)CC1`, the inhibition was 112% (active).
For `O=C1CCCN2N=C(SCC(=O)Nc3ccc(Br)cc3)SC2=N1`, the inhibition was 59.2% (active).
With `CC(=NNC(=O)c1ccc2nc[nH]c2c1)c1ccc(Br)cc1` the inhibition was 63.5% (active).
In the case of `CN(C)CCCn1c(N)c(C#N)c2nc(C#N)c(C#N)nc21`, the inhibition was 52.6% (active).
With `Nc1ncnc2c1ncn2[C@@H]1O[C@H](C(=O)NCC(F)(F)F)[C@@H](O)[C@H]1O` the inhibition was 96.8% (active).
For `O=C(NCc1cccc(Cl)c1)C1=CC=CN2CCS(=O)(=O)N=C12`, the inhibition was 52.6% (active).
